Values without a mark were called inactive. Activity calls are given as the source filed them. Calls come from the whole dose curve; as a rule, active = well fitted curve in the direction sought with a large enough effect in the repeat runs; inconclusive = weak or mixed curves; inactive = flat fitted curve, though single readings scatter. Positions of bridges follow the written chain, without caps; N, C: chain ends. Non-standard residues stand in square brackets, D forms with d. Residues, ends and D or L forms follow the SMILES beside them. *: point of attachment. Dab(CH2SO3H) = N[C@@H](CCNCS(=O)(=O)O)C(=O)O; X3 = CC[C@@H](C)CCCCC(=O)*; Dab = NCC[C@H](N)C(=O)O
% is set by controls: 0 for no effect and ±100 for the full control effect.

The nature of the assay: qHTS assay to test for compound auto fluorescence at 460 nm (blue) in HepG2 cells (AID 720687). The conditions noted are these: autofluorescence 405/460 nm, 1 h; series mostly up to 46 µM; fluorescence, % of fluorescent control: at the top concentration. The source says:
U.S. Tox21 Program National Center for Advancing Translational Sciences [NCATS] NIH Chemical Genomics Center [NCGC] U.S. Environmental Protection Agency [EPA] National Institutes of Environmental Health Sciences [NIEHS] National Toxicology Program [NTP] U.S. Food and Drug Administration [FDA] Tox21 Assay Overview: Compound auto fluorescence often interferes with screening of the compound library against various biological targets and signaling pathways. Some of these compounds may have fluorophoric properties. Such properties may interfere with the assay outputs resulting in false positives and/or negatives. To decrease such complications and ensure the compound activities are relevant in terms of biological response, the Tox21 10K compound library was screened for auto fluorescence. From the fluorophores used as reporter signals in our screening assays, the auto fluorescence equivalencies of compounds against three fluorophores have been evaluated: Triamterene, Fluorescein and Rose Bengal sodium for blue, green and red fluorescence, respectively. The fluorescence intensities were measured using Excitation/Emission wavelengths at 405/460nm, 485/535nm and 540/590nm for blue, green and red labels, respectively. This assay includes the blue fluorescence data.
Tox21 Assay Protocol Summary: 2,000 HepG2 cells in 5 uL of culture medium (MEM containing 10% FBS) per well were dispensed into black wall/clear bottom 1536-well plates using a Multidrop Combi Dispenser (ThermoFisher Scientific, Waltham, MA). The assay plates were incubated overnight at 37 C to allow cell attachment to the well bottom, followed by the transfer of 23 nL compound or DMSO vehicle by a pintool work station (Kalypsys , San Diego, CA). After the assay plates were incubated for 1 hr at 37 C and 5% CO2, fluorescence intensities in the assay plates were measured by an Envision (PerkinElmer, Shelton, CT) plate reader using three labels for measuring blue, green and red fluorescence at […] 460, 535 and 590 nm respectively.
For orientation: qHTS replaces the single test concentration by a dilution series.
Regarding `c1ccc(-n2cnnn2)cc1`, the “fluorescence, % of fluorescent control” value is -0.0143%.

Consider `O=C(O)c1cc(O)c2c(c1)[C@H]([C@H]1c3cc(C(=O)O)cc(O)c3C(=O)c3c(O[C@@H]4O[C@H](CO)[C@@H](O)[C@H](O)[C@H]4O)cccc31)c1cccc(O[C@@H]3O[C@H](CO)[C@@H](O)[C@H](O)[C@H]3O)c1C2=O`, for which the “fluorescence, % of fluorescent control” value is -0.0822%.

Turning to `O=C(O)c1cc(=O)c2c3nc4ccccc4oc-3cc(=O)c2[nH]1`, the “fluorescence, % of fluorescent control” value was 0.675%.

`N#Cc1c(N(CC(=O)O)CC(=O)O)sc(C(=O)O)c1CC(=O)O`: the “fluorescence, % of fluorescent control” value is -0.162%.

In the case of `OCC1(CO)COC(C(Cl)(Cl)Cl)OC1`, the “fluorescence, % of fluorescent control” value is -0.0098%.

As for `CC(CNC(=O)c1cccnc1)NC(=O)c1cccnc1` (stereo not given), the “fluorescence, % of fluorescent control” value is -0.0515%.

Consider `C=C1[C@@H]2CC[C@@H](C2)C1(C)C`, for which the “fluorescence, % of fluorescent control” value was -0.0189%.

Consider `NC(=O)C1c2ccccc2CCc2ccccc21`, for which the “fluorescence, % of fluorescent control” value is -0.108%.

In the case of `CC(=O)OCC1=C(C(=O)O)N2C(=O)[C@@H](NC(=O)Cc3ccccc3)[C@H]2SC1`, the “fluorescence, % of fluorescent control” value is 1.26%.

`CC(=O)OCC(=O)[C@@]1(O)CC[C@H]2[C@@H]3CCC4=CC(=O)CC[C@]4(C)C3=CC[C@@]21C`: the “fluorescence, % of fluorescent control” value was -0.145%.

Take `CC1(C)S[C@@H]2[C@H](NC(=O)[C@@H](NC(=O)N3CCNC3=O)c3ccccc3)C(=O)N2[C@H]1C(=O)O`: the “fluorescence, % of fluorescent control” value was 0.0018% [at 18.6 µM].

In the case of `CCC(=O)OC(OP(=O)(CCCCc1ccccc1)CC(=O)N1C[C@H](C2CCCCC2)C[C@H]1C(=O)O)C(C)C` (stereo not given in full), the “fluorescence, % of fluorescent control” value was 0.012%.

For `CO[C@H]1C[C@H](O[C@H]2[C@H](C)[C@@H](O[C@@H]3O[C@H](C)C[C@H](N(C)C)[C@H]3O)[C@@H](C)C[C@]3(CO3)C(=O)[C@H](C)[C@@H](O)[C@@H](C)[C@@H](C)OC(=O)[C@@H]2C)O[C@@H](C)[C@@H]1O`, the “fluorescence, % of fluorescent control” value is 0.0549% [at 18.6 µM].

As for `CC(C)OC(=O)Nc1ccc2nc(-c3cscn3)[nH]c2c1`, the “fluorescence, % of fluorescent control” value was -0.0405%.

With `Cc1cccc(C)c1NC(=O)C1CCCCN1C` (stereo not given), the “fluorescence, % of fluorescent control” value is -0.0104%.

In the case of `O=C1CCC/C=C\CCCCCCCCCC1`, the “fluorescence, % of fluorescent control” value is 0.0125% [at 91.3 µM].

On to `NCCO/C=C/[C@H](N)C(=O)O`, for which the “fluorescence, % of fluorescent control” value is -0.0686%.

For `CCCCCCOC(=O)c1cccnc1`, the “fluorescence, % of fluorescent control” value is -0.0585%.

As for `N[C@@H](Cc1ccc(O)c(O)c1)C(=O)O`, the “fluorescence, % of fluorescent control” value is 1.02%.

Take `C[Se]CC[C@H](N)C(=O)O`: the “fluorescence, % of fluorescent control” value was -0.0594%.

`NC(=O)[C@@H]1C[C@]2(NC(=O)NC2=O)c2cc(F)ccc2O1`: the “fluorescence, % of fluorescent control” value is -0.0116%.

Regarding `CC[C@@H](C)CCCCC(=O)N[C@@H](CCNCS(=O)(=O)O)C(=O)N[C@H](C(=O)N[C@@H](CCNCS(=O)(=O)O)C(=O)N[C@H]1CCNC(=O)[C@H]([C@@H](C)O)NC(=O)[C@H](CCNCS(=O)(=O)O)NC(=O)[C@H](CCNCS(=O)(=O)O)NC(=O)[C@H](CC(C)C)NC(=O)[C@@H](CC(C)C)NC(=O)[C@H](CCNCS(=O)(=O)O)NC1=O)[C@@H](C)O` (X3-[Dab(CH2SO3H)]T[Dab(CH2SO3H)][Dab][Dab(CH2SO3H)][dL]L[Dab(CH2SO3H)][Dab(CH2SO3H)]T; lactam 4-C), the “fluorescence, % of fluorescent control” value is -0.0472%.

In the case of `CCC(C)(C)c1ccc(CC(C)CN2C[C@@H](C)O[C@@H](C)C2)cc1` (stereo not given in full), the “fluorescence, % of fluorescent control” value is -0.0044%.

For `NC(=O)[C@@H]1CCCN1C(=O)[C@H](Cc1cnc[nH]1)NC(=O)[C@@H]1CCC(=O)N1`, the “fluorescence, % of fluorescent control” value is -0.113%.

For `Oc1ccc(Cl)c2c1CCC2`, the “fluorescence, % of fluorescent control” value was -0.0866%.

`CO/N=C(\C(=O)N[C@@H]1C(=O)N2C(C(=O)[O-])=C(C[n+]3cccc4c3CCC4)CS[C@H]12)c1csc(N)n1`: the “fluorescence, % of fluorescent control” value is 0.155%.

On to `O=P(O)(O)OP(=O)(O)OP(=O)(O)O`, for which the “fluorescence, % of fluorescent control” value was -0.0681%.

As for `COc1ccc(/C=N/NC(=O)c2ccncc2)c(C(=O)O)c1OC`, the “fluorescence, % of fluorescent control” value is -0.112%.

For `CN(C/C=C/c1ccccc1)Cc1cccc2ccccc12`, the “fluorescence, % of fluorescent control” value was -0.085%.

Turning to `CCC(O)c1ccccc1` (stereo not given), the “fluorescence, % of fluorescent control” value was 0.0242%.

As for `CCCCCCCCOC(=O)c1cc(O)c(O)c(O)c1`, the “fluorescence, % of fluorescent control” value is 0.0132% [at 91.3 µM].

Turning to `O=C(O)Cc1nn(Cc2ccc(Br)cc2F)c(=O)c2ccccc12`, the “fluorescence, % of fluorescent control” value is 0.168%.

Regarding `CC/C=C\C/C=C\C/C=C\C/C=C\C/C=C\C/C=C\CCC(=O)O`, the “fluorescence, % of fluorescent control” value is 0.575%.

Turning to `CO/N=C(\C(=O)N[C@@H]1C(=O)N2C(C(=O)[O-])=C(C[n+]3ccc(N)n3CCO)CS[C@H]12)c1csc(N)n1`, the “fluorescence, % of fluorescent control” value is 0.0332%.

Turning to `Cc1c(O)c(=O)ccn1C`, the “fluorescence, % of fluorescent control” value was 0.278%.

As to `CC1(C)C[C@@H]1C(=O)N/C(=C\CCCCSC[C@H](N)C(=O)O)C(=O)O`, the Potency result was “inactive”.

On to `CSCCC(N)C(=O)O` (stereo not given), for which the “fluorescence, % of fluorescent control” value is 0.452%.

Regarding `NC(N)=NCC1COC2(CCCCC2)O1` (stereo not given), the “fluorescence, % of fluorescent control” value was 0.0396% [at 18.6 µM].

On to `CCOc1ccc(S(=O)(=O)O)c2cccnc12`, for which the “fluorescence, % of fluorescent control” value is 0.244%.

`CC(C)C[C@@H](NC(=O)[C@@H](O)[C@H](N)Cc1ccccc1)C(=O)O`: the “fluorescence, % of fluorescent control” value was -0.103%.

Values taken from PubChem BioAssay (Tox21).
